In paper PMC5540273 (PLoS ONE, 2017):
Values joined by “and” are separate entries in the source; they are usually repeats but may differ in a detail not shown here. Equal entries are not always repeated. Where two headings read alike, the source gives them in different places.

Legend:
[1] = tested on: T1, ERK2; conditions: concentration: 1 μM, replicates: in singlicate, n = 1
T1 construct: gene MAPK1

[2] = tested on: T2, ERK5; conditions: concentration: 1 μM, replicates: in singlicate, n = 1
T2 construct: gene MAPK7

[3] = tested on: T3, ERK8; conditions: concentration: 1 μM, replicates: in singlicate, n = 1
T3 construct: gene MAPK15

[4] = tested on: T4, ERK4; conditions: concentration: 1 μM, replicates: in singlicate, n = 1
T4 construct: gene MAPK4

[5] = tested on: T5, FAK; conditions: concentration: 1 μM, replicates: in singlicate, n = 1
T5 construct: gene PTK2

[6] = tested on: FES; conditions: concentration: 1 μM, replicates: in singlicate, n = 1
[7] = tested on: FGFR2; conditions: concentration: 1 μM, replicates: in singlicate, n = 1
[8] = tested on: FGFR3; conditions: concentration: 1 μM, replicates: in singlicate, n = 1
[9] = tested on: FGFR4; conditions: concentration: 1 μM, replicates: in singlicate, n = 1
[10] = tested on: EPHB6; conditions: concentration: 1 μM, replicates: in singlicate; n = 1
[11] = tested on: ERBB2; conditions: concentration: 1 μM, replicates: in singlicate; n = 1
[12] = tested on: ERBB3; conditions: concentration: 1 μM, replicates: in singlicate; n = 1
[13] = tested on: ERBB4; conditions: concentration: 1 μM, replicates: in singlicate; n = 1
[14] = tested on: T6, ERK1; conditions: concentration: 1 μM, replicates: in singlicate; n = 1
T6 construct: gene MAPK3

[15] = tested on: T7, ERK3; conditions: concentration: 1 μM, replicates: in singlicate; n = 1
T7 construct: gene MAPK6

[16] = tested on: ERN1; conditions: concentration: 1 μM, replicates: in singlicate; n = 1
[17] = tested on: FER; conditions: concentration: 1 μM, replicates: in singlicate; n = 1
[18] = tested on: FGFR1; conditions: concentration: 1 μM, replicates: in singlicate; n = 1
[19] = tested on: FGR; conditions: concentration: 1 μM, replicates: in singlicate; n = 1
[20] = tested on: FLT1; conditions: concentration: 1 μM, replicates: in singlicate; n = 1
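Further: KINOMEscan kinase panel screen.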

Cl.Cl.Cl.Fc1ccc(-c2ncn(C3CCNCC3)c2-c2ccnc(Nc3ccccc3)n2)cc1 [SB-238039]
%Inh ([1]; 1 µM): 37% and 26%
%Inh ([2]; 1 µM): 46% and 0%
%Inh ([3]; 1 µM): 0% and 10%

NCCNS(=O)(=O)c1ccc(-c2ccnc3[nH]ccc23)cc1 [GSK977617]
%Inh ([4]; 1 µM): 3% and 25%
%Inh ([3]; 1 µM): 46% and 17%
%Inh ([5]; 1 µM): 5% and 0%
%Inh ([6]; 1 µM): 11% and 0%
%Inh ([7]; 1 µM): 6% and 0%
%Inh ([8]; 1 µM): 6% and 10%
%Inh ([9]; 1 µM): 11% and 6%

CC(C)(CN)c1nc(-c2ccc(Cl)c(O)c2)c(-c2ccncc2)[nH]1.O=C(O)C(F)(F)F [SB-477794]
%Inh ([4]; 1 µM): 13% and 20%
%Inh ([2]; 1 µM): 32% and 56%
%Inh ([6]; 1 µM): 0% and 22%
%Inh ([8]; 1 µM): 8% and 33%
%Inh ([9]; 1 µM): 18% and 0%

Cc1nnc(-c2ccc3ncc(-c4ccc(S(C)=O)cc4)n3c2)o1 (centres unmarked)
%Inh [10]: 13%
%Inh [11]: 65%
%Inh [12]: 3%
%Inh [13]: 0%
%Inh [14]: 0%
%Inh [1]: 0%
%Inh [15]: 0%
%Inh [4]: 0%
%Inh [2]: 0%
%Inh [3]: 0%
%Inh [16]: 10%
%Inh [5]: 0%
%Inh [17]: 0%
%Inh [6]: 4%
%Inh [18]: 0%
%Inh [7]: 0%
%Inh [8]: 0%
%Inh [9]: 0%
%Inh [19]: 0%
%Inh [20]: 0%

O=C(Nc1cccc(-c2nn3ncccc3c2-c2ccnc(Nc3cccc(C(F)(F)F)c3)n2)c1)c1c(F)cccc1F [GSK299495]
%Inh [10]: 30%
%Inh [11]: 92.1%
%Inh [12]: 56%
%Inh [13]: 98.4%
%Inh [14]: 0%
%Inh [1]: 0%
%Inh [15]: 7%
%Inh [4]: 18%
%Inh [2]: 0%
%Inh [3]: 0%
%Inh [16]: 15%
%Inh [5]: 0%
%Inh [17]: 24%
%Inh [6]: 0%
%Inh [18]: 0%
%Inh [7]: 0%
%Inh [8]: 0%
%Inh [9]: 0%
%Inh [19]: 95.5%
%Inh [20]: 91.5%

Cc1cn2c(=O)cc(N3CCOCC3)nc2n1Cc1cccc(Cl)c1Cl [GSK2334006]
%Inh [10]: 0%
%Inh [11]: 20%
%Inh [12]: 0%
%Inh [13]: 33%
%Inh [14]: 0%
%Inh [1]: 13%
%Inh [15]: 21%
%Inh [4]: 0%
%Inh [2]: 0%
%Inh [3]: 24%
%Inh [16]: 0%
%Inh [5]: 0%
%Inh [17]: 33%
%Inh [6]: 8%
%Inh [18]: 1%
%Inh [7]: 26%
%Inh [8]: 18%
%Inh [9]: 1%
%Inh [19]: 51%
%Inh [20]: 34%

Cl.Oc1cccc(Nc2ccnc3cc(-c4ccncc4)ccc23)c1 [GW494601]
%Inh [10]: 86%
%Inh [11]: 0%
%Inh [12]: 40%
%Inh [13]: 38%
%Inh [14]: 0%
%Inh [1]: 0%
%Inh [15]: 2%
%Inh [4]: 26%
%Inh [2]: 0%
%Inh [3]: 0%
%Inh [16]: 21%
%Inh [5]: 0%
%Inh [17]: 23%
%Inh [6]: 0%
%Inh [18]: 59%
%Inh [7]: 0%
%Inh [8]: 12%
%Inh [9]: 12%
%Inh [19]: 98.1%
%Inh [20]: 94.4%

Cc1ccc(C(=O)NCC(N)=O)cc1-n1c(C)cc(OCc2ccc(F)cc2F)c(Br)c1=O
%Inh [10]: 6%
%Inh [11]: 36%
%Inh [12]: 0%
%Inh [13]: 0%
%Inh [14]: 6%
%Inh [1]: 0%
%Inh [15]: 0%
%Inh [4]: 0%
%Inh [2]: 13%
%Inh [3]: 13%
%Inh [16]: 0%
%Inh [5]: 7%
%Inh [17]: 6%
%Inh [6]: 23%
%Inh [18]: 51%
%Inh [7]: 32%
%Inh [8]: 21%
%Inh [9]: 19%
%Inh [19]: 25%
%Inh [20]: 0%

COc1cc(Nc2nccc(N3CCC(NC(=O)c4cccc(NC(C)=O)c4)C3)n2)cc(OC)c1OC (centres unmarked) [GSK1379754]
%Inh [10]: 78%
%Inh [11]: 16%
%Inh [12]: 0%
%Inh [13]: 1%
%Inh [14]: 0%
%Inh [1]: 14%
%Inh [15]: 0%
%Inh [4]: 1%
%Inh [2]: 0%
%Inh [3]: 0%
%Inh [16]: 22%
%Inh [5]: 0%
%Inh [17]: 6%
%Inh [6]: 11%
%Inh [18]: 21%
%Inh [7]: 21%
%Inh [8]: 25%
%Inh [9]: 6%
%Inh [19]: 27%
%Inh [20]: 44%

CN1c2ccc(CNc3ccc(F)cc3)cc2-c2c(cnn2C)S1(=O)=O
%Inh [10]: 0%
%Inh [11]: 13%
%Inh [12]: 9%
%Inh [13]: 0%
%Inh [14]: 0%
%Inh [1]: 0%
%Inh [15]: 0%
%Inh [4]: 0%
%Inh [2]: 0%
%Inh [3]: 0%
%Inh [16]: 0%
%Inh [17]: 25%
%Inh [6]: 0%
%Inh [18]: 0%
%Inh [7]: 0%
%Inh [8]: 0%
%Inh [9]: 9%
%Inh [19]: 0%
%Inh [20]: 0%

CN(C(=O)c1ccc(-c2cc(-c3c[nH]nc3-c3ccccn3)ccn2)cc1)C1CCOCC1 [GW810083]
%Inh [10]: 0%
%Inh [11]: 38%
%Inh [12]: 16%
%Inh [13]: 0%
%Inh [14]: 0%
%Inh [1]: 4%
%Inh [15]: 11%
%Inh [4]: 7%
%Inh [2]: 0%
%Inh [3]: 1%
%Inh [16]: 2%
%Inh [5]: 0%
%Inh [17]: 0%
%Inh [6]: 14%
%Inh [18]: 4%
%Inh [7]: 0%
%Inh [8]: 0%
%Inh [9]: 0%
%Inh [19]: 0%
%Inh [20]: 41%

Cc1ccc(NC(=O)c2ccnc(N3CCN(C)CC3)c2)cc1-c1ccc(C(=O)NCC2CC2)cc1 [GW775604]
%Inh [10]: 0%
%Inh [11]: 0%
%Inh [12]: 0%
%Inh [13]: 0%
%Inh [14]: 0%
%Inh [1]: 0%
%Inh [15]: 0%
%Inh [4]: 0%
%Inh [2]: 0%
%Inh [3]: 0%
%Inh [16]: 0%
%Inh [5]: 0%
%Inh [17]: 24%
%Inh [6]: 0%
%Inh [18]: 0%
%Inh [7]: 0%
%Inh [8]: 0%
%Inh [9]: 0%
%Inh [19]: 8%
%Inh [20]: 0%
